Results reported in PubChem BioAssay (NCATS).
Results filed as inconclusive are left out. Calls of active or inactive are those of the source. Unless noted, calls follow the shape of the dose curve; as a rule, active = well fitted curve in the direction sought with a large enough effect; inconclusive = small, poorly fitted or top-dose-only effect, or another doubt; inactive = no such curve, though single readings can be large; an effect the other way counts as inactive or inconclusive.

Columns and labels:
[1] = molecular target: ATP-dependent DNA helicase Q1 (Homo sapiens) (UniProt P46063); experiment: qHTS Validation Assay for Inhibitors of RecQ-Like Dna Helicase 1 (RECQ1) (AID 2353)
ATP-dependent DNA helicase Q1 (Homo sapiens), sequence (P46063 whole entry, looked up): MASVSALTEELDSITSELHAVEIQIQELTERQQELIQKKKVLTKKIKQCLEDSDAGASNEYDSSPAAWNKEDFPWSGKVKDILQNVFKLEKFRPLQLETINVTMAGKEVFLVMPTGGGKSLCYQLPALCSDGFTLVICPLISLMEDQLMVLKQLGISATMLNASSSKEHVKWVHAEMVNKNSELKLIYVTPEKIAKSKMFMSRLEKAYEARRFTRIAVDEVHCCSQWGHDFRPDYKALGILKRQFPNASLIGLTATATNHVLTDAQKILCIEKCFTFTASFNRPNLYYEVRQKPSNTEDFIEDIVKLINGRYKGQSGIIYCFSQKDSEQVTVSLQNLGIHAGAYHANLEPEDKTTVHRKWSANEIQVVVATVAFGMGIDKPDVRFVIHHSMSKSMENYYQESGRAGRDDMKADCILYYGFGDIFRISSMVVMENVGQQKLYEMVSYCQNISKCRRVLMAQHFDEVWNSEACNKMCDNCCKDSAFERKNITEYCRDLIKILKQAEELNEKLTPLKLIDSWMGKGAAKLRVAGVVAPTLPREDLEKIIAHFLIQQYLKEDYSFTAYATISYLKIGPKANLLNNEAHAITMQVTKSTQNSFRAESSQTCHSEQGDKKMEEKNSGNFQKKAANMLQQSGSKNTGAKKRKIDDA
In short: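 50 nM RECQ1T1 preincubated 15 min with compound in Tris pH 8.0 buffer with MgCl2, DTT, Tween-20 and 2.5 ug/ml poly(dI-dC); started with 200 nM TAMRA/BHQ-2 forked duplex and 2 mM ATP. Unwinding read as fluorescence (525/598 nm), two reads 2 h apart.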

[2] = molecular target: RecQ-like DNA helicase BLM (Homo sapiens) (UniProt P54132); experiment: qHTS Validation Assay for Inhibitors of Bloom's syndrome helicase (BLM) (AID 2364)
In short: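 50 nM BLM preincubated 15 min at room temperature with compound in pH 8.0 Tris buffer containing 2.5 ug/ml poly(dI-dC); started with 200 nM TAMRA/BHQ-2 forked duplex and 2 mM ATP (final). Unwinding read as TAMRA fluorescence increase, two reads 2 h apart.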

[3] = Cytometric Cell-Based qHTS for Inhibitors of the mTORC1 Signaling Pathway in MEF (Tsc2-/-, p53-/-) Cells (AID 2660);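 also: percent of cells above a phospho-rpS6 to PI ratio cutoff in each well; series mostly up to about 38 µM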
In short: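 Immunofluorescence qHTS of rpS6 Ser235/236 phosphorylation: MEFs (Tsc2-/-, p53-/-) treated 24 h, 37 C, in DMEM + 10% FBS. Alexa-488 signal normalized to PI count, referenced to rapamycin (7.5 nM) and DMSO; PI cell number recorded for viability.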

[4] = High Content Imaging Cell-Based qHTS for Inhibitors of the mTORC1 Signaling Pathway in MEF (Tsc2-/-, p53-/-) Cells (AID 2666);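 also: percent of cells scored positive for phospho-rpS6 Ser235/236 immunostaining by imaging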
In short: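 Phospho-rpS6 (Ser235/236) immunofluorescence, normalized and scored as % positive cells using rapamycin and DMSO controls, was read in empty-vector Tsc2-/-, p53-/- MEFs after 24 h compound exposure at 37 C; propidium iodide counted cells.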

[5] = High Content Imaging Cell-Based qHTS for Inhibitors of the mTORC1 Signaling Pathway in MEF Cells (AID 2667);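 also: Tsc2-/- p53-/- MEFs stably re-expressing wild-type Tsc2 exposed 24 h; series mostly up to about 38 µM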
In short: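 WT MEFs (Tsc2-/-, p53-/- re-expressing Tsc2), in DMEM + 10% FBS, were treated with compound for 24 h at 37 C. Cells were then fixed and stained for phospho-rpS6 Ser235/236 with propidium iodide as cell count. Values are % positive cells, with thresholds set against rapamycin-treated cells.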

[6] = Cytometry Cell-Based qHTS for Inhibitors of the mTORC1 Signaling Pathway in MEF cells (AID 2668); also: potency is read from the fitted curve at half-maximal effect
In short: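 WT MEFs (Tsc2-/-, p53-/- stably re-expressing WT Tsc2) in DMEM + 10% FBS received compounds 24 hrs after plating, for 24 hrs at 37 degree Celsius. Fixed cells stained with Alexa-488 anti-phospho-rpS6 Ser235/236 and propidium iodide; laser-scanning cytometry read-out.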

[7] = Validation screen for inhibitors of Lassa infection (AID 463096; calls by dose curve)
[8] = Validation screen for small molecules that induce DNA re-replication in MCF 10A normal breast cells (AID 463097); also: nearly all actives have a fitted effect of over 60% in size; also: potency is read from the fitted curve at half-maximal effect
In short: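 Readout: Hoechst nuclear fluorescence intensity, 405 ex / 500-530 em, by scanning plate imager; re-replication scored as increase in nuclei with elevated DNA content. Cells exposed to compound 48 hr, 37 C, 5% CO2 beforehand.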

[9] = molecular target: Ubiquitin carboxyl-terminal hydrolase 2 (Homo sapiens) (UniProt O75604); experiment: qHTS Validation Assay for Inhibitors of Ubiquitin-specific Protease USP2a Using CHOP2 as the Reporter (AID 463106)
In short: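 USP2 core (10 nM final) was preincubated with compound 30 min at RT in pH 8.0 Tris/CaCl2/beta-ME/CHAPS buffer. Ub-CHOP2 and reporter substrate (25 nM final each) were then added, with fluorescence (Ex 485/Em 531) read after 60 min. Data were normalized to NEM full inhibition and fitted to concentration-response curves.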

[10] = molecular target: DNA polymerase III PolC-type (Bacillus subtilis (strain 168)) (UniProt P13267); experiment: qHTS Validation Assay for the Inhibitors of DNA Replication in Gram-Positive Bacteria (AID 485295);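 also: PicoGreen fluorescence of double-stranded DNA made on primed circular M13 template; series mostly up to about 57 µM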
DNA polymerase III PolC-type (Bacillus subtilis (strain 168)), sequence (P13267 whole entry, looked up): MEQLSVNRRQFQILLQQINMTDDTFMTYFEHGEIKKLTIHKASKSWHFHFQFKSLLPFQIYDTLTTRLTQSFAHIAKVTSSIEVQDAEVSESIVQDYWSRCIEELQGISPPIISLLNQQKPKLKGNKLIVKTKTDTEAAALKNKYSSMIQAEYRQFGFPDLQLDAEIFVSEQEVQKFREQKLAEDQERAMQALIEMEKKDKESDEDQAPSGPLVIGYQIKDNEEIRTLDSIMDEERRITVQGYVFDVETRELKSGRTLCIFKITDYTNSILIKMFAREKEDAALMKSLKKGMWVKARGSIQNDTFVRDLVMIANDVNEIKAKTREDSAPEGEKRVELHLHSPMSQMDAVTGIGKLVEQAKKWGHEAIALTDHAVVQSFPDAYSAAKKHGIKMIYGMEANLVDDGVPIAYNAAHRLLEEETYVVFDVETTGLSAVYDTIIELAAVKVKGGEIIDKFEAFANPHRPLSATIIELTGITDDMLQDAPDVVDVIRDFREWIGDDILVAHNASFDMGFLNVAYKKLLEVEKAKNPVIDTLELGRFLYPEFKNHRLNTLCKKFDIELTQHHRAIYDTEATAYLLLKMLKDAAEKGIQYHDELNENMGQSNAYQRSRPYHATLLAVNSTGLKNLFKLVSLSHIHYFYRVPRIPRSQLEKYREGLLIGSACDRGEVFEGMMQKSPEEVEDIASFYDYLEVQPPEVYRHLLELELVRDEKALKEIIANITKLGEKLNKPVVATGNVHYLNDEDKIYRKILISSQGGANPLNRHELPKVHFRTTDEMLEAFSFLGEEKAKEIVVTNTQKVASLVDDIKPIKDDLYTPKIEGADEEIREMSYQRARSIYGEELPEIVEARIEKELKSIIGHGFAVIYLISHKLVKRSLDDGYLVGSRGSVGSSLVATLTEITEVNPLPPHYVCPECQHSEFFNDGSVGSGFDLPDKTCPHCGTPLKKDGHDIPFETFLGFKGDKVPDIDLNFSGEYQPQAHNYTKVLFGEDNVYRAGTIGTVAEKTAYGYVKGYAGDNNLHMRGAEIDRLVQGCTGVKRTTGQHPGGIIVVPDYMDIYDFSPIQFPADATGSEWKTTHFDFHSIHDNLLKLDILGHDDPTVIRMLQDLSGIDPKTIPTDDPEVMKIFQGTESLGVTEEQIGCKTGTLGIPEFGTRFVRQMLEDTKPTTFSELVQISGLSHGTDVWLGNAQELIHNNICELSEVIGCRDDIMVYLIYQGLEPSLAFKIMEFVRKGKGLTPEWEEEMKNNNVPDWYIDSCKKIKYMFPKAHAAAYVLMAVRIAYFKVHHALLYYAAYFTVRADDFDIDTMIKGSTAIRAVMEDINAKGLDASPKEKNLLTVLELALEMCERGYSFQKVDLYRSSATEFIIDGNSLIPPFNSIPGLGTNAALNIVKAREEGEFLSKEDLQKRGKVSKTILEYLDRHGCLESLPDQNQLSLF
In short: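 Reconstituted B. subtilis holoenzyme (Pol III, beta clamp, SSB, primase) was preincubated with compound at room temperature, then given single-stranded circular M13Gori plus dNTPs and NTPs. EDTA-containing PicoGreen stopped the reaction, and dsDNA product was read by fluorescence.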

[11] = molecular target: Tumor susceptibility gene 101 protein (Homo sapiens) (UniProt Q99816); experiment: qHTS Validation Assay for Iinhibitors of HIV-1 Budding by Blocking the Interaction of PTAP/TSG101 (AID 485342; calls by dose curve)
Tumor susceptibility gene 101 protein (Homo sapiens), sequence (Q99816 whole entry, looked up, the tested form may be a part): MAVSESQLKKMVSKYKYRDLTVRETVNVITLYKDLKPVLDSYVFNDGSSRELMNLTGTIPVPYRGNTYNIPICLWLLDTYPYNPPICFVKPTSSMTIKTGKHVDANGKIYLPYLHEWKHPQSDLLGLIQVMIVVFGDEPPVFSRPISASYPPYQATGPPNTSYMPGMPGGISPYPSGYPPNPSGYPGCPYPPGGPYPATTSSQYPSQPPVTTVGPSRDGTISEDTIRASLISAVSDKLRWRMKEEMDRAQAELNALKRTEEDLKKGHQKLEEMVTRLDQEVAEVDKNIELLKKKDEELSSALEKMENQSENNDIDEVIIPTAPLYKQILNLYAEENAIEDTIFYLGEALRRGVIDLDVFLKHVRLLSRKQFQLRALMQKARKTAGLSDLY
In short: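 Tsg101 binding domain (10 uM final) in pH 7.5 HEPES/NaCl/Tween 20/EDTA/TCEP buffer was mixed with pin-transferred compounds, then FITC-labeled PTAP peptide (50 nM final) was added; after 20 min at r.t., fluorescence polarization was read.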

[12] = qHTS Validation Assay to Find Inhibitors of Chronic Active B-Cell Receptor Signaling (AID 485345; active = well fitted curve in the direction sought with a large enough effect in the main read-out, with a control signal flat, not every such curve was filed as active)
In short: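 TMD8 ABC-DLBCL cells stably carrying doxycycline-inducible IkappaBalpha–green luciferase fusion plus unfused red luciferase; compounds 46 uM to 3 nM, 4 h at 37C with doxycycline. Corrected green/red luminescence ratio normalized to 10 uM MG-132 and basal cell wells; curves fitted.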

[13] = molecular target: Beta-2 adrenergic receptor (Homo sapiens) (UniProt P07550); experiment: qHTS validation assay of beta-arrestin-biased ligands of beta2-adrenergic receptor (AID 485366)
Beta-2 adrenergic receptor (Homo sapiens), sequence (P07550 whole entry, looked up): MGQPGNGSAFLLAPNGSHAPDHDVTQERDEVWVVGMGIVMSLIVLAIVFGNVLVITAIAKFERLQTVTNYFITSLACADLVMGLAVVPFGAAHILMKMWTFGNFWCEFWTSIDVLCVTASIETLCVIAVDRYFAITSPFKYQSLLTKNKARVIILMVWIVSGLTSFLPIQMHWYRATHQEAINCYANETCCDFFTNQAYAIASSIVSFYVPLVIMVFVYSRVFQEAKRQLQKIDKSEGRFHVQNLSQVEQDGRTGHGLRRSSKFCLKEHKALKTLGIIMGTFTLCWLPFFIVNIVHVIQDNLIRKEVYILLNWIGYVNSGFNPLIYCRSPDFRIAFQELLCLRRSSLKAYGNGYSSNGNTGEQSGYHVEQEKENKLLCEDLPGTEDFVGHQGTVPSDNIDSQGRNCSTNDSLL
In short: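 Arrestin-recruitment (Tango) reporter: ligand-bound beta2-AR recruits beta-arrestin, releasing tTA, which upregulates luciferase. Titrations of up to 46 microM incubated 18 hr at 37 degrees C before luminescent readout.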

[14] = Quantitative high throughput screen for delayed death inhibitors of the malarial parasite plastid, 96 hour incubation (AID 488745); also: nearly all actives have a fitted effect of over 70% in size; also: potency is read from the fitted curve at half-maximal effect
In short: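 Growth of reporter-bearing P. falciparum in red cells is measured after 96 h with compound, covering two erythrocytic cycles. Luminescence from the integrated luciferase serves as the growth signal.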

[15] = Quantitative high throughput screen for delayed death inhibitors of the malarial parasite plastid, 48 hour incubation (AID 488752); also: nearly all actives have a fitted effect of over 65% in size; also: potency is read from the fitted curve at half-maximal effect
In short: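 One parasite generation (48 h, 37 C, 5% CO2) of luciferase-reporter P. falciparum in erythrocytes is run with test compound; decreased luminescence indicates inhibited growth.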

[16] = molecular target: Thioredoxin reductase 1, cytoplasmic (Rattus norvegicus) (UniProt O89049); experiment: qHTS Assay for Substrates of Mammalian Selenoprotein Thioredoxin Reductase 1 (TrxR1) (AID 488772);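 also: NADPH fluorescence in the first read after selenite addition and not the 8 min delta; series mostly up to about 57 µM; a drop in NADPH fluorescence below the no-compound background marks a TrxR1 substrate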
Thioredoxin reductase 1, cytoplasmic (Rattus norvegicus), sequence (O89049 whole entry, looked up): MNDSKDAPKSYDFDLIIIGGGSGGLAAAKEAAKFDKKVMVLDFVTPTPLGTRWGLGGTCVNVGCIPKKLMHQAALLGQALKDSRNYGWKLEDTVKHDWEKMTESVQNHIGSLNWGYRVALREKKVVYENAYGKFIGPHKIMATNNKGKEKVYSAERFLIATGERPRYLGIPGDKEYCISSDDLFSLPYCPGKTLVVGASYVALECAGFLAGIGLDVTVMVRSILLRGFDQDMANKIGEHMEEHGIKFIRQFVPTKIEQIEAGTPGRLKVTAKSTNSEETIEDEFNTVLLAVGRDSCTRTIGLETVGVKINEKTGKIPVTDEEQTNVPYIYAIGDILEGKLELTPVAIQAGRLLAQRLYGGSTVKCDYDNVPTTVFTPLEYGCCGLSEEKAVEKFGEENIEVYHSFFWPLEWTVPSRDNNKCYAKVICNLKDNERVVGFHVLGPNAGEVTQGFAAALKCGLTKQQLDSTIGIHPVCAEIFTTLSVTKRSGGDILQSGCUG
In short: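 Quantitative HTS in Tris-HCl buffer at pH 7.5 with EDTA and Tween-20, using rat TrxR1, 400 uM NADPH and 400 uM selenite (final). A fall in initial NADPH fluorescence relative to background marked substrate behaviour.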

[17] = molecular target: Flap endonuclease 1 (Homo sapiens) (UniProt P39748); experiment: qHTS Validation Assay for the Inhibitors of Human Flap endonuclease 1 (FEN1) (AID 488816)
In short: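 Human FEN1 (10 nM) preincubated 15 min at room temperature with compounds, then flap DNA substrate added at 50 nM final. Fluorescence read at 0 and 15 min; concentration-response fitted with four-parameter Hill equation.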

[18] = molecular target: M-phase phosphoprotein 8 (Homo sapiens) (UniProt Q99549); experiment: qHTS Validation Assay for Inhibitors for MPP8 Chromodomain Interactions with Methylated Histone Tails (AID 488949); also: nearly all actives have a fitted effect of over 55% in size; also: potency is read from the fitted curve at half-maximal effect
M-phase phosphoprotein 8 (Homo sapiens), sequence (Q99549 whole entry, looked up): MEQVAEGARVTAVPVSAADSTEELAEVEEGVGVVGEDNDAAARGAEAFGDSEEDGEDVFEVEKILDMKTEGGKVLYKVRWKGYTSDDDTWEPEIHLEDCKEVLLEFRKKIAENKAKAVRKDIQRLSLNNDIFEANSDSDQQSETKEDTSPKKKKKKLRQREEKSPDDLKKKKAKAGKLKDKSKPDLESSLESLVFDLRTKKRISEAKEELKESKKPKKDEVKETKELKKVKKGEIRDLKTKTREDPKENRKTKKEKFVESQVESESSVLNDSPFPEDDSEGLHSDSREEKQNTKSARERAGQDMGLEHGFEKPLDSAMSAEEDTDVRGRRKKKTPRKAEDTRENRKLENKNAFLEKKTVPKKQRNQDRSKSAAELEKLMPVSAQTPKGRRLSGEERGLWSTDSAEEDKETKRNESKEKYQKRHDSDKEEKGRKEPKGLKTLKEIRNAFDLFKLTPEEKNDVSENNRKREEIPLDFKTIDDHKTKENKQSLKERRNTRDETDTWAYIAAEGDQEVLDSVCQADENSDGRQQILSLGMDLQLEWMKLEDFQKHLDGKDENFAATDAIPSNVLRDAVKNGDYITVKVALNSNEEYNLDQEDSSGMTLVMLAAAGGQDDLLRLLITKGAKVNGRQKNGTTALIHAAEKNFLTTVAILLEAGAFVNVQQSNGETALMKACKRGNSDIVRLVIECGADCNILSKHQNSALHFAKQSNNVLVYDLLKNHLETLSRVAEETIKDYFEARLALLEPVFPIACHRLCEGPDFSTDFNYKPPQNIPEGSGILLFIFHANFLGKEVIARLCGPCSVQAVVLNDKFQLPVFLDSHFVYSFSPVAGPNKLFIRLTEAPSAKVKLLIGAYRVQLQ
In short: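 MPP8 (50 nM) was preincubated with biotinylated H3(1-18)K9me3 peptide (50 nM) in PBS pH 7.4, 0.01% Tween-20 for 30 min at room temperature, then with compounds for 30 min; binding was detected by AlphaScreen.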

[19] = molecular target: Thioredoxin reductase 1, cytoplasmic (Rattus norvegicus) (UniProt O89049); experiment: qHTS Assay for Inhibitors of Mammalian Selenoprotein Thioredoxin Reductase 1 (TrxR1) (AID 488773); details: Potency: inhibition;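 also: drop in NADPH fluorescence over an 8 min run after selenite addition; series mostly up to about 57 µM; nearly all actives have a fitted effect of over 40% in size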
In short: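 Steps: enzyme (90 nM) plus NADPH (400 uM final), 5 min at ~22 deg C; compound added, 15 min; selenite (400 uM final) added; fluorescence followed for 8 min. Concentration-response curves derived from the normalized delta values.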

[20] = molecular target: ATP-dependent 6-phosphofructokinase (Trypanosoma brucei brucei) (UniProt O15648); experiment: qHTS Validation Assay to Find Inhibitors of T. brucei phosphofructokinase (AID 485368)
ATP-dependent 6-phosphofructokinase (Trypanosoma brucei brucei), sequence (O15648 whole entry, looked up): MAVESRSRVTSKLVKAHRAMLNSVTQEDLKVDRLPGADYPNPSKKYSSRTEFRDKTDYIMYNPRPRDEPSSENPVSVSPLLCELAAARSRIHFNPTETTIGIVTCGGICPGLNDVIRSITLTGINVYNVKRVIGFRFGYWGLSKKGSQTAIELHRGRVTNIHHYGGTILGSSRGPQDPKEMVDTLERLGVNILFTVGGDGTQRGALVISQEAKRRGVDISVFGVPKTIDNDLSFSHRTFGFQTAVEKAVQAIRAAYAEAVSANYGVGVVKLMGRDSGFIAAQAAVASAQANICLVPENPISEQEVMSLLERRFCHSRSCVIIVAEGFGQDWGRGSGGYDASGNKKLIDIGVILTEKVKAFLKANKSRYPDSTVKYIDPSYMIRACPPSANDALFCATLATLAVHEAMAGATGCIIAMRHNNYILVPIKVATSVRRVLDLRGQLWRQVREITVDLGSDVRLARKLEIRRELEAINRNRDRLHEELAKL
In short: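 Steps: substrate mix (0.5 mM F6P, 0.1 mM ATP, MgCl2, TEA pH 8.0); compound; 1.25 nM T. brucei PFK; 45 min RT; ATP depletion 10 min; ADP-to-ATP detection 10 min; luminescence read; curve fitting and classification.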

Measured: Potency

COc1ccccc1N1CCNCC1
not listed: [19] | [20]
inactive: all other assays above

NCC(O)c1ccc(O)cc1 (stereo not drawn)
not listed: [20]
inactive: all other assays above

CCC1(C2=NCCN2)Cc2ccccc2O1 (stereo not drawn)
inactive: all assays above

CCCN1CCC[C@@H]2Cc3nc(N)ncc3C[C@H]21
inactive: all assays above

Nc1ccncc1
not listed: [20]
inactive: all other assays above

NCC1(CC(=O)O)CCCCC1
not listed: [2] | [9] | [20]
inactive: all other assays above

O=c1[nH]c2ccccc2n1CCCN1CCC(n2c(=O)[nH]c3cc(Cl)ccc32)CC1
active: [14] 1.17 µM | [15] 10.4 µM
not listed: [6] | [8] | [12] | [17] | [20]
inactive: all other assays above

COc1ccc(Cc2nccc3cc(OC)c(OC)cc23)cc1OC
inactive: [1] | [7] | [8] | [14] | [15] | [17] | [18]

Fc1ccc(C(OCCN2CCN(CCCc3ccccc3)CC2)c2ccc(F)cc2)cc1
active: [6] 18.5 µM | [8] 12.6 µM | [18] 15.8 µM
not listed: [2] | [3] | [4] | [5] | [7] | [12] | [15]
inactive: all other assays above

CN1C[C@H](CNC(=O)OCc2ccccc2)C[C@@H]2c3cccc4c3c(cn4C)C[C@H]21
active: [8] 15.8 µM | [14] 3.29 µM | [15] 7.38 µM
not listed: [2] | [3] | [4] | [7] | [12]
inactive: all other assays above
